In PubChem BioAssay AID651598 (Sanford-Burnham Center for Chemical Genomics, 2012):
Where “and” joins values, the source holds several entries; their conditions need not be identical. Equal values may be shown once.

Target: C-X-C chemokine receptor type 6 (Homo sapiens) (UniProt O00574)
Experiment: APJ beta-arrestin recruitment blockade alongside CXCR6 – cell-based, DiscoveRx, panel, CHO-K1, counter-screen for CXCR6 antagonist project, SAR follow-up (AID 651598)
Conditions: CHO-K1 PathHunter beta-arrestin luminescence, antagonist mode; run 2, at 80 µM (top of the series)

Chain of C-X-C chemokine receptor type 6 (Homo sapiens) (O00574 whole entry, looked up): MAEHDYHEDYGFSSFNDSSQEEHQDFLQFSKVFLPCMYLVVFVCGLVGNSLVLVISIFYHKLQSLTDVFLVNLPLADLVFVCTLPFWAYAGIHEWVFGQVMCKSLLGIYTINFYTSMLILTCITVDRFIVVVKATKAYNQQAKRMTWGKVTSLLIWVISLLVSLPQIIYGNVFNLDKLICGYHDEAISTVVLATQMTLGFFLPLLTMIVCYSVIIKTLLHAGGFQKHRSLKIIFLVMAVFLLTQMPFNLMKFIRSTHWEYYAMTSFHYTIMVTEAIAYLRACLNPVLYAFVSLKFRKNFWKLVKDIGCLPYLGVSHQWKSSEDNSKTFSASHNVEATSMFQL

Structure (SMILES)	inhibition
COc1cc(C(=O)NC2CCN(CC(=O)Nc3ccccc3)CC2)cc(OC)c1OC	25.1%
COc1cc(C(=O)NC2CC3CCC(C2)N3CC(=O)Nc2ccccc2)cc(OC)c1OC (stereo not drawn)	48.5% and 18.7%
COc1cc(C(=O)NC2CC3CCCC(C2)N3CC(=O)Nc2ccccc2)cc(OC)c1OC (stereo not drawn)	88.2% and 52.1% and 24.9%
